Assay outcomes as filed in PubChem.
Rows were chosen to be rich in hits. Some 7.1% of all compounds tested hit in one or more screens of this group.
SW480 rereplic – A quantitative high throughput screen for small molecules that induce DNA re-replication in SW480 colon adenocarcinoma cells | actives 1.8% (n = 340,000) | AID 624297, 2012 | SW480 DNA re-replication, Hoechst DNA content imaging, 48 h | Potency, µM (series often up to 46.1 µM), for inactives: at the top dose re-replication activation, actives largely listed as activators; further: potency means the concentration at half of the fitted maximal effect; % of control where 0% means no effect; nearly all actives have a fitted effect of over 55% in size
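Image-based DNA-content assay: after two days of treatment, nuclei were labelled with the DNA dye Hoechst and imaged, and hits were compounds raising the count of nuclei showing high fluorescence intensity.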
S2 tox – Viability Counterscreen for Primary qHTS for Inhibitors of ATXN expression. actives 0.49% (n = 400,000). S2 cells (HEK-293 line with an ATXN2-luciferase reporter) viability, CellTiter-Fluor protease fluorescence, 24 h. Potency, µM (series often up to 56.7 µM), actives largely listed as cytotoxic; further: potency means the concentration at half of the fitted maximal effect; nearly all actives have a fitted effect of over 40% in size
IL1B secr inh – qHTS for Inhibitors of Inflammasome Signaling: IL-1-beta AlphaLISA Primary Screen; activity change, % at 57.5 µM; THP-1 LPS/ATP IL-1B secretion, AlphaLISA, 16 h; active compounds read low; actives 4.7% (n = 360,000); in the data active means activity change below about -50%; inconclusive means mostly about -30% to -49%; further: on the % scale 0 is the no-effect control and ±100 the full control effect
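THP-1 cells pretreated 1 hr with compounds (up to 57.5 uM final), then stimulated with LPS (250 ng/mL final) plus ATP (1.25 mM final); secreted IL-1B measured by AlphaLISA after 16 hr, decreased signal indicating inhibition.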
ATXN2 expr inh – Primary qHTS for Inhibitors of ATXN expression. HEK-293 ATXN2-luciferase reporter, luminescence, 24 h. Potency, µM (titrated, usually from 57 µM), for inactives: top-dose activity change, negative = inhibition, usual class: inhibitors. actives 0.72% (n = 360,000). AID 1745845, 2022; further: potency means the concentration at half of the fitted maximal effect; on the % scale 0 is the no-effect control and ±100 the full control effect; nearly all actives have a fitted effect of over 55% in size
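ATXN2-luciferase reporter cells (luciferase flanked by upstream and downstream ATXN2 gene portions) were treated 24 h at 37 °C with compounds at up to 57 uM. SteadyGlo luminescence gave expression; GF-AFC fluorescence gave viability.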
MCF10A rereplic – A quantitative high throughput screen for small molecules that induce DNA re-replication in MCF 10a normal breast cells; actives 2.9% (n = 350,000); Potency, µM (series often up to 46.1 µM), for the others: at the highest dose activity, positive = re-replication, most hits filed as activators; AID 624296, 2012; MCF 10A DNA re-replication, Hoechst nuclear intensity, 48 h; further: potency means the concentration at half of the fitted maximal effect; % of control where 0% means no effect; nearly all actives have a fitted effect of over 50% in size
PINK1 modulator – A Quantitative High throughput Screen to Identify Chemical Modulators of PINK1 Expression; actives 0.2% (n = 410,000); PINK1 immunofluorescence, high-content cytometry, 24 h; Potency, µM (top dose mostly 76.6 µM), inactives show top-dose activation (PINK1 increase), hits mostly activators; AID 624263, 2012; active means well fitted activation curve with a large enough effect; inconclusive means small, poorly fitted or top-dose-only effect; cell line not stated here; further: potency means the concentration at half of the fitted maximal effect; % of control where 0% means no effect; nearly all actives have a fitted effect of over 65% in size
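A stable cell line was treated with compounds at 5 concentrations for 24 hours, with CCCP as control. PINK1 levels and mitochondrial localization were measured by immunofluorescence with mitochondrial, cell and nuclear markers after fixation, read by laser-scanning cytometry.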
* marks the source's active call; other numbers are inactive results; i = inactive; ? = inconclusive; / = not tested or not shown; [ ] = another dose, or the depositor's remark. Unless noted, the call rests on the fitted dose curve; in most records, active means well fitted curve in the direction sought with a large enough effect; inconclusive means small, poorly fitted or top-dose-only effect, or another doubt; inactive means no such curve, though single readings can be large; an effect the other way counts as inactive or inconclusive.

SMILES	SW480 rereplic	S2 tox	IL1B secr inh	ATXN2 expr inh	MCF10A rereplic	PINK1 modulator
Cc1cc(N/N=C/c2ccccc2O)c2ccccc2n1	?	?	-63*	16µM*	12µM*	13%
COc1ccc(/C(C)=N/Nc2nncc3ccccc23)cc1	-6%	i	1	85%	-8%	6%
Cc1ccc(OC(C)C(=O)Nc2cccc(S(=O)(=O)N3CCCCCC3)c2)cc1 (stereo unspecified)	/	i	16	/	/	3%
O=C(CN1C(=O)COc2ccc(S(=O)(=O)N3CCCCCC3)cc21)NCCc1ccccc1	/	/	/	/	/	0%
COc1cc2c(=O)c(C(=O)c3ccc(F)cc3)cn(Cc3cccc(F)c3)c2cc1OC	/	?	/	-14%	/	-1%
COC(=O)c1cc2oc3ccccc3c2n1CC(=O)Nc1ccc(C)c(F)c1	/	i	/	-4%	/	2%
CC(=O)N(CCc1ccccc1)Cc1cc2ccc(C)c(C)c2[nH]c1=O	1%	i	-11	-7%	-4%	1%
Cc1nn(C(C)C(=O)c2cccc(Cl)c2)c(C)c1[N+](=O)[O-] (stereo unspecified)	-11%	i	27	-20%[11.3 µM]	-2%	1%
COc1ccc(NC(=O)N2CCN(c3nc(-c4cccc(OC)c4)cs3)CC2)cc1	-5%	?	-93*	22µM*	?	-2%[38.3 µM]
COc1ccc(N2CCN(C(=O)c3ccc(CNS(=O)(=O)c4cc(C)ccc4C)cc3)CC2)cc1	5%	?	-15	-22%	?	2%
Oc1c(CN2CCCCC2)ccc2cccnc12	5.2µM*	?	-98*	?	112%	0%
CCn1c(=O)c(C(=O)NCCc2ccc(OC)c(OC)c2)c(O)c2ccccc21	8%	i	11	/	?	4%
O=C(O)c1ccc(CN2C(=O)c3cccc4c([N+](=O)[O-])ccc(c34)C2=O)cc1	5.8µM*	/	-99*	?	5.8µM*	28%
CC1(C)O[C@@H]2C[C@H]3[C@@H]4C[C@H](F)C5=CC(=O)C=C[C@]5(C)[C@@]4(F)[C@@H](O)C[C@]3(C)[C@]2(C(=O)CO)O1	-4%	i	-54*	1%	11%	0%
Cc1ccn2cc(-c3ccc(NS(=O)(=O)c4ccccc4)cc3)nc2c1	-44%	i	1	48%	?	4%
O=c1c2ccccc2sn1-c1cc(S(=O)(=O)N2CCOCC2)ccc1N1CCCC1	?	i	-107*	-12%	?	22%[38.3 µM]
Cc1ccccc1-n1nc(CO)c(C(=O)NCc2cccs2)n1	/	/	/	/	/	0%
CCCOc1ccc(/C=N/NC(=O)CN2CCCCC2)cc1OCC	?	i	0	2%	?	0%
O=C(Nc1nc2ccc(F)cc2s1)C1CCN(S(=O)(=O)c2cc([N+](=O)[O-])ccc2Cl)CC1	?	i	-91*	?	?	2%
Cc1cc(Cl)ccc1NC(=S)NCCC(c1ccccc1)c1ccccc1	0%[9.22 µM]	?	-8	?	13µM*	?
Cc1ccc(S(=O)(=O)N2CCCCC2CCNC(=O)C(=O)NCc2ccccc2)cc1 (stereo unspecified)	6.5µM*	i	-1	-15%	?	3%
Cc1nc2ccc(NC(=O)c3nn(CC(C)C)c(=O)c4ccccc34)cc2s1	-3%	?	-85*	-4%	?	-3%
Cc1ccc(Cn2c(=N)c(C(=O)NCC3CCCO3)cc3c(=O)n4cccc(C)c4nc32)cc1 (stereo unspecified)	8.2µM*	/	-55*	-31%	21µM*	1%
CCC(OC(=O)c1cc2sccc2n1C)C(=O)NCC1CCCO1 (stereo unspecified)	-4%	i	19	-11%	6%	2%[38.3 µM]
Nc1cc(S(=O)(=O)Nc2ccc(Br)cc2)ccc1Cl	3%	i	-69*	1%	2%	11%
CCOc1ccc(CCN2C(=S)N([C@@H](Cc3ccc(O)cc3)CN3CCC[C@@H]3CN3C(=S)NC[C@@H]3CC(C)C)C[C@@H]2Cc2ccc(O)cc2)cc1	/	7.1µM*	0	?	/	1%
